Source: PubChem BioAssay AID624481 (The Scripps Research Institute Molecular Screening Center, 2012)

Biological target: Prolyl endopeptidase-like (Mus musculus) (UniProt Q8C167)
Test: mouse PREPL enzyme inhibition by screening hits – biochemical, gel-based competitive ABPP, fluorescence, HTS hits, PREPL inhibitor project (AID 624481)
Conditions: purified mouse PREPL, at 20 µM, stronger effect = higher value; in the data active means inhibition above about 50%; inactive means the rest

Sequence of Prolyl endopeptidase-like (Mus musculus) (Q8C167 whole entry, looked up): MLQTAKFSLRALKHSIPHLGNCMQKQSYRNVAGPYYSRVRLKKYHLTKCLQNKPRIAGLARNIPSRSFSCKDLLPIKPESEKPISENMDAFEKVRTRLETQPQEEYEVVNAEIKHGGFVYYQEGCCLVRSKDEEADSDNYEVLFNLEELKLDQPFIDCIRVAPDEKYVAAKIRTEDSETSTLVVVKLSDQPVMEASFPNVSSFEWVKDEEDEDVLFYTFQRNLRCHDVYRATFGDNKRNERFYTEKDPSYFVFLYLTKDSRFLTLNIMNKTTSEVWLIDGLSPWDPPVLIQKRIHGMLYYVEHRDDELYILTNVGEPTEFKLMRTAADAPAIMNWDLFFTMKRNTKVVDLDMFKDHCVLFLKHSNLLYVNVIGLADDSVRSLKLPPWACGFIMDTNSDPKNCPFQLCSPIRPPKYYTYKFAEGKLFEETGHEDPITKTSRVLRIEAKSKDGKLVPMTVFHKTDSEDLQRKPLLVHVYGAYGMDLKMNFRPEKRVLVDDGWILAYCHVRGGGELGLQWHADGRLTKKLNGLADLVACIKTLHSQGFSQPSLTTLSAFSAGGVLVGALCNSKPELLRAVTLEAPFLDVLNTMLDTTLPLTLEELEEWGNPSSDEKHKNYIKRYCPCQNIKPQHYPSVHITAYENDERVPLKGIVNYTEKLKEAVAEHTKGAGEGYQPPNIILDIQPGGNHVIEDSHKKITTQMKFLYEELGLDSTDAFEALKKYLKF

inhibition, inactive:
CCN1CCCC1CNC(=O)c1ccc2c(c1)NC(=O)/C(=C\c1ccc(OC)c(OC)c1)S2 (configuration not stated) 3%, Nc1c(Cl)ncnc1NN=Cc1ccc2ccccc2n1 -48%, C#CCOCCOCCOCCNc1nc(N2CCN(C(=O)[C@H]([C@@H](C)CC)n3cc([C@@H](N)Cc4ccc(O)cc4)nn3)CC2)nc(N2CCN(C(=O)[C@H](Cc3cc4ccccc4[nH]3)n3cc([C@@H](N)CC(C)C)nn3)CC2)n1 -105%, O=C(C1=C[C@@H](c2ccc(Br)cc2)C[C@@H](OCc2ccc(CO)cc2)O1)N1CCOCC1 -26%, O=C(CSc1ccccc1F)Nc1ccc(N2CCOCC2)cc1 -55%, Cc1ccc2nc3c(cc(C(=O)NCCc4ccccc4)c(=N)n3CCCN3CCOCC3)c(=O)n2c1 -43%, CC(=O)N1CCN(c2ccc(NC(=O)COc3ccc(Cl)cc3Cl)cc2)CC1 -20%, Cc1cccc(OCC(=O)Nc2ccc(N3CCN(C(=O)c4ccco4)CC3)cc2)c1 -15%, CC[C@@H](C)[C@@H]1CN([C@@H](CN2CCC[C@H]2CN2C(N)=NC[C@H]2C(C)C)C(C)C)C(=N)N1CCCC1CCCC1 -53%, Nc1nn(-c2ccccc2)c(N)c1N=Nc1ccccc1F -38%, COc1ccc(NC(=O)c2ccc(-c3ccc(-c4noc(C)n4)cc3C)cc2)cc1N1CCN(C)CC1 -16%, Cc1cccc(OCC(=O)Nc2ccc(N3CCN(C(=O)c4ccccc4)CC3)cc2)c1 -12%, COc1ccc(C2CC(c3cccc(Cl)c3)n3nc(N)nc3N2)cc1 (configuration not stated) -29%, CN1CCN(C(=O)C2=C[C@@H](c3ccc(C(F)(F)F)cc3)C[C@@H](OCCCCO)O2)CC1 -28%, Cc1c(C#N)c(N=CN(C)C)c(C(=O)c2ccc(Br)cc2)n1-c1ccc(Cl)cc1 -59%, O=C1c2ccccc2C(=O)c2c1cccc2N1CCN(C/C=C/c2ccccc2)CC1 -116%, Cc1cc(/C=C2\SC(=Nc3ccc(F)cc3)NC2=O)c(C)n1-c1ccc(S(N)(=O)=O)cc1 28%, CC(C)n1cnc2c(NCc3ccccc3)cc(OCC3CCN(C)CC3)cc21 -49%, Cc1cc(OCC(=O)Nc2ccc(N3CCN(C)CC3)cc2)ccc1Cl -14%, CC1CC(C)CN(C(=O)c2ccc3c(c2NCCO)C(=O)c2ccccc2C3=O)C1 (configuration not stated) 7%, C#CCOCCOCCOCCNc1nc(N2CCN(C(=O)[C@H](Cc3cc4ccccc4[nH]3)n3cc([C@@H](N)C(C)CC)nn3)CC2)nc(N2CCN(C(=O)[C@H](CCCCN)n3cc([C@@H](N)CC(C)C)nn3)CC2)n1 (some centres not stated) -29%, C#CCOCCOCCOCCNc1nc(N2CCN(C(=O)[C@H](CCCCN)n3cc([C@@H](N)C(C)CC)nn3)CC2)nc(N2CCN(C(=O)[C@H](Cc3cc4ccccc4[nH]3)n3cc([C@@H](N)CC(C)C)nn3)CC2)n1 (some centres not stated) -8%, COc1ccc(C2CC(c3cccc(OC)c3)n3nc(N)nc3N2)cc1 (configuration not stated) -18%, CC(C)[C@@H]1CN=C(N)N1C[C@@H]1CCCN1C[C@H](C)N1C[C@@H](Cc2ccccc2)N(CCc2ccc(Cl)c(Cl)c2)C1=N -62%, O=C1N/C(=C/c2ccc(N3CCOCC3)cc2)C(=O)N1Cc1ccc(F)cc1 -30%, COc1ccc(CCNC(=O)c2cc3c(=O)n4ccccc4nc3n(CCCN3CCOCC3)c2=N)cc1 -26%, Cc1cc(C)c2nc(N3C(=O)C(O)=C(C(=O)c4ccco4)C3c3ccco3)sc2c1 (configuration not stated) 45%, COc1cc(-c2nnc3sc(Cc4ccc(Cl)cc4)nn23)cc(OC)c1OC 14%, CCC(=O)N1CCN(c2ccc(NC(=O)COc3cccc(C)c3C)cc2)CC1 -49%, CCCCCCCCCCCCCCCC[n+]1cccc(C(=O)N(CC)CC)c1 10%, CC(C)[C@H](CN1CCC[C@H]1CN1C(N)=NC[C@@H]1Cc1ccccc1)N1C[C@@H](Cc2ccccc2)N(CCc2ccc(Cl)c(Cl)c2)C1=N -75%, C#CCOCCOCCOCCNc1nc(N2CCN(C(=O)[C@H](Cc3ccc(O)cc3)n3cc([C@@H](N)CC(C)C)nn3)CC2)nc(N2CCN(C(=O)[C@H](Cc3cc4ccccc4[nH]3)n3cc([C@@H](N)CC(C)C)nn3)CC2)n1 -77%
